DT40 TDP1 no CPT – qHTS for Inhibitors of human tyrosyl-DNA phosphodiesterase 1 (TDP1): qHTS in cells in absence of CPT; 420,000 compounds, 15% hits; DT40 Tdp1-/- hTDP1 cells, no CPT, ATP luminescence, 48 h; Potency, µM (series often up to 46.2 µM), without a hit: at the highest dose activity change, negative = growth inhibition, usual class: inhibitors; further: nearly all actives have a fitted effect of over 55% in size
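Cells were dispensed at 400 per well, compounds added by pin tool, plates incubated ≥48 hr at 37 °C, then CellTiter-Glo added for 30 min at room temperature before luminescence reading. Line: DT40 Tdp1-/- complemented with hTDP1; camptothecin omitted.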
GCN5L2 inh – qHTS Assay for Inhibitors of GCN5L2. Histone acetyltransferase KAT2A (Homo sapiens), Q92830. Potency, µM (titrated, usually from 58.9 µM), inactives show at the top dose activity change, negative = inhibition, actives largely listed as inhibitors. AID 504327, 2011. GCN5L2 HAT assay, ThioGlo1 CoA-SH fluorescence. 390,000 compounds, 0.21% hits
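Preincubate 20nM GCN5L2 with compound 15 min, RT → add 50uM ThioGlo1 + 75uM H3(1-25) + 70uM acetyl-CoA → read fluorescence 0 and 20 min. Primary qHTS; fluorescent artifacts likely.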
PLK1 PBD inh – qHTS for Inhibitors of PLK1-PDB (polo-like kinase 1 - polo-box domain): Primary Screen | Potency, µM, for inactives: max response, negative = inhibition, most hits filed as inhibitors | 360,000 compounds, 2.8% hits | Serine/threonine-protein kinase PLK1 (Homo sapiens), P53350 | Plk1 PBD binding of FITC phosphopeptide, fluorescence polarization; further: series mostly up to about 57 µM; nearly all actives have a fitted effect of over 65% in size
VDR inh – Inhibitors of the vitamin D receptor (VDR): qHTS | 400,000 compounds, 0.93% hits | Potency, µM, for inactives: max response, negative = inhibition, most hits filed as inhibitors | VDR-SRC2-3 peptide fluorescence polarization, 2 h | Vitamin D3 receptor (Homo sapiens), P11473
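Fluorescence polarization assay of small-molecule disruption of VDR binding to coregulator peptide SRC2-3. Compounds and controls pin-transferred, then read after 2 h incubation at ambient room temperature.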
DT40 TDP1 CPT – qHTS for Inhibitors of human tyrosyl-DNA phosphodiesterase 1 (TDP1): qHTS in cells in presence of CPT; chicken DT40 Tdp1-/-;hTDP1 cells + 20 nM CPT, ATP luminescence, 48 h; Potency, µM (series often up to 46.2 µM), for inactives: at the highest dose activity change, negative = growth inhibition, usual class: inhibitors; 420,000 compounds, 12% hits; further: nearly all actives have a fitted effect of over 55% in size
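Chicken DT40 Tdp1-/- cells complemented with human TDP1, 400 cells/well, exposed to compounds plus 20 nM camptothecin for at least 48 h at 37 C; viability read as ATP content by CellTiter-Glo luminescence.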
TDP1 block – qHTS Assay for Inhibitors of Tyrosyl-DNA Phosphodiesterase (TDP1); recombinant TDP1, AlphaScreen DNA substrate cleavage; 350,000 compounds, 0.28% hits; Potency, µM (doses to about 130 µM), for the others: at the top dose activity change, negative = inhibition, actives largely listed as inhibitors; AID 485290, 2010; further: nearly all actives have a fitted effect of over 40% in size
Target sequence (Q9NUW8 whole entry, looked up): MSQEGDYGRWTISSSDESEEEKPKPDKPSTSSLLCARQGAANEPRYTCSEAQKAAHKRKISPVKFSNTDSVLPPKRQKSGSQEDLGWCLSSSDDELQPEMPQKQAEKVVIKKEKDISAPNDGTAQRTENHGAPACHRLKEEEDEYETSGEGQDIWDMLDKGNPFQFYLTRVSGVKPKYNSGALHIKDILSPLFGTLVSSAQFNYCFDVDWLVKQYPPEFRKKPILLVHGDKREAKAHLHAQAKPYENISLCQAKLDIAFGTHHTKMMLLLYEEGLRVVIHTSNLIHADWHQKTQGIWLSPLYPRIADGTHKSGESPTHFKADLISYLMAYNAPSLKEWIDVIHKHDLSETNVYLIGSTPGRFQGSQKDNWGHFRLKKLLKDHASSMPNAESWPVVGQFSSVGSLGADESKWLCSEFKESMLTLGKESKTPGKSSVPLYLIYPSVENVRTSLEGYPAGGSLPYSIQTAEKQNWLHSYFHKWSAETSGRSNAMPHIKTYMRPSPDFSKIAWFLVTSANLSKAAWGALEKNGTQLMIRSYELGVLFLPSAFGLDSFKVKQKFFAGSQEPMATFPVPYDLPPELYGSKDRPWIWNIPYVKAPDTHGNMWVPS
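Steps: enzyme plus compound, 15 min RT; add biotin/phosphotyrosine-FITC oligonucleotide (15 nM final), react 5 min; add donor/acceptor beads (10 ug/ml final), 10 min; read AlphaScreen. Tdp1 at 1 nM final.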
The depositor's hits bear a star; ? = inconclusive; . = no result shown; [ ] = remark or other dose. Most compounds without a hit are left out; they make up all but 18% or so of the library. The call rests on the fitted dose curve; in most records, active means well fitted curve in the direction sought with a large enough effect; inconclusive means small, poorly fitted or top-dose-only effect, or another doubt; inactive means no such curve, though single readings can be large; an effect the other way counts as inactive or inconclusive. On the % scale 0 is the no-effect control and ±100 the full control effect; potency means the concentration at half of the fitted maximal effect.

SMILES | DT40 TDP1 no CPT | GCN5L2 inh | PLK1 PBD inh | VDR inh | DT40 TDP1 CPT | TDP1 block
CCOC(=O)c1cc2c(ccn2C)n1CC(=O)N(Cc1ccccc1)c1ccccc1 | ? | -8% | -6% | -8% | 23µM* | 8%
c1ccc(CNc2cc(-c3ccoc3)ncn2)cc1 | -8% | -17% | . | 13µM* | 0% | .
COc1cccc(C(=O)Oc2cc3c4c(c2)C(C)=CC(C)(C)N4C(=O)C3=O)c1 | 3.7µM* | -6% | ? | -100% | 3.7µM* | 12%
Cc1oc(-c2ccccc2NC(=O)C2CCC2)nc1CNC(=O)c1ccc2ccccc2c1 | -9% | . | . | . | 2%[9.04 µM] | .
CC(=O)c1ccc(N2CCN(C(=O)c3cc(-c4cccnc4)nc4ccc(Br)cc34)CC2)cc1 | 18µM* | -7% | -4% | -3% | ? | 1%
O=c1c(-c2cccs2)nc2cncnc2n1Cc1ccccc1 | 13% | -9% | . | -12% | 15% | .
Cc1ccc(C(=O)CCNc2cccc(Br)c2)o1 | 18µM* | -5% | -13% | -10% | 21µM* | 8%
COc1cccc2c1C(=O)c1c(O)c3c(c(O)c1C2=O)CC(O)(C(=O)CO)CC3OC1CC(N(C)C)C(O)C(C)O1 (stereo unspecified) | 0.15µM* | . | ? | -3% | 0.015µM* | .
CC1=C(c2ccc(C(C)C)cc2)S(=O)(=O)NC1=NCCCN1CCN(c2ccccc2F)CC1 | ? | -4% | . | 14% | ? | 6%
Cc1ccccc1Nc1c(-c2c[nH]c3ccccc23)nc2cccc(C)n12 | ? | -4% | . | -10% | ? | 8%
COc1ccc(C(=O)NCC(c2ccc3c(c2)OCO3)N2CCOCC2)cc1OC (stereo unspecified) | ? | 2% | . | 3% | -23% | 1%
COc1ccc(N2CCN(C(=O)Nc3ccc(Cl)cc3)CC2)cc1 | ? | -2% | . | 4% | -22% | 6%
COc1ccc(C(=O)N2CCC3(CCCN(c4ncccn4)C3)CC2)cc1 | ? | -9% | . | 6% | 2% | .
Cc1ccc(C(=O)NC(=C(Cl)Cl)S(=O)(=O)c2ccc(C)cc2)cc1 | ? | 1% | -14% | -7% | ? | 7%
Cc1ccc(S(=O)(=O)c2nc(-c3ccc(F)cc3)oc2SCC(N)=O)cc1 | -9% | -2% | -8% | -5% | 0% | 0%
Cc1ccc(F)cc1C(=O)N1CCCCC1c1cc(C(=O)Nc2cccc(C#N)c2)no1 (stereo unspecified) | 21µM* | . | -14% | . | 29µM* | .
Cc1ccc(CN2CCC(C)(Oc3cccc(Cl)c3)C2)cc1 (stereo unspecified) | ? | . | 4% | . | 29µM* | .
CC(=O)N1c2ccccc2Sc2ccccc21 | -30% | 2% | -6% | -14% | -4% | .
O=C1N=C(N2CCOCC2)S/C1=C\c1ccccc1OS(=O)(=O)c1ccccc1 | 8.2µM* | -6% | -11% | -9% | 12µM* | .
CN1CCN(C(=O)/C=C\c2ccc(Cl)cc2)CC1 | -3% | 0% | -4% | 1% | 7% | -3%
CCCCCCCCN1C(=O)[C@H](CC(=O)N2CCSCC2)C[C@@]2(C(=O)OCC)CCCC=C12 | 21µM* | . | -14% | . | 21µM* | .
COc1ccc(N2c3ccccc3CN(Cc3ccccc3)CC2Cc2cc(OC)c(OC)c(OC)c2)cc1 (stereo unspecified) | ? | . | 0% | . | ? | .
COc1ccc(-n2c(C)nc3c(cnn3-c3ccc(Cl)cc3)c2=O)cc1 | ? | -6% | -2% | 3% | ? | 4%
COC(=O)[C@@H](NC(=O)C1CCCN(c2nc(C)c3ccc(C)cc3n2)C1)C(C)C (stereo partly specified) | ? | . | . | . | 14%[9.04 µM] | .
CN(Cc1cnn(-c2ccc(F)cc2)c1)Cc1nc(Cc2ccccc2)no1 | -17% | 3% | 0% | 12% | ? | 5%
SMILES | DT40 TDP1 no CPT | GCN5L2 inh | PLK1 PBD inh | VDR inh | DT40 TDP1 CPT | TDP1 block
CCOC(=O)N1CCN(CCC(=O)Nc2ccc(C)cc2)CC1 | 3% | 2% | -1% | 0% | -9% | 2%
CC(C)(C)NC(=O)C(c1ccco1)N(C(=O)Cn1nnc(-c2ccc(F)cc2)n1)c1ccccc1F (stereo unspecified) | 16µM* | -10% | -7% | -20% | 29µM* | 3%
Cc1cc2c(NCc3ccccc3)ncnc2s1 | 6.5µM* | -25% | -10% | 13% | ? | .
CN1CCN(C(=O)c2ccc(F)c(F)c2)CC1 | 11% | -6% | -3% | 11% | -2% | .
COc1ccccc1C(=O)Nc1ccc(-c2cc(C(F)(F)F)nn2-c2ccccc2)cc1 | 5.2µM* | -10% | . | 7% | 4.1µM* | -7%
COc1ccccc1CNC(=O)c1ccc(N2CCCC2)c(NC(=O)NCc2ccc(F)cc2)c1 | -28% | -4% | . | 5% | ? | 4%
COc1cccc(NC(=O)Nc2nc(SC(C)(C)C)ns2)c1 | ? | -10% | -10% | 10% | 15µM* | .
OCC1(Cc2ccccc2Cl)CCN(C/C=C/c2ccccc2)CC1 | 18µM* | -11% | -15% | -15% | ? | 3%
Cc1ccc(CNC(=O)COc2ccc(C)nc2[N+](=O)[O-])cc1 | -15% | -1% | -2% | -17% | -1% | 2%
c1ccc(P(c2ccccc2)c2cnc3ccccn23)cc1 | . | . | . | . | . | 4%
COc1cccc(/C=N/NC(=O)C(=O)NCc2ccco2)c1O | 21µM* | -2% | -3% | 1% | 7.3µM* | 9%
COc1ccccc1NS(=O)(=O)c1ccc(C(=O)NCC(c2ccco2)N2CCCCC2)cc1 (stereo unspecified) | -25% | . | -11% | 19% | 15µM* | .
Nc1cc(N)nc(SCC(=O)NC2CCCCCCC2)n1 | 17% | 3% | -5% | 2% | -2% | -7%
Cc1ccc(S(=O)(=O)NCC(=O)NCC(=O)NCCc2ccc(Cl)cc2)cc1C | ? | . | -4% | . | ? | .

High-throughput results deposited in PubChem by National Center for Advancing Translational Sciences (NCATS).
